In PubChem BioAssay (NCATS) one finds Potency and outcome data, which are given here for 27 molecules.

The nature of assay [1]: P-glycoprotein substrates identified in KB-3-1 adenocarcinoma cell line, qHTS therapeutic library screen (AID 1346986). Note: nearly all actives have a fitted effect of over 60% in size.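 Note: potency is for cytotoxicity meaning loss of cell viability.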 In short, it runs like this:
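Cells seeded 500/well in DMEM/10% FCS; compounds pinned in dose-response; 72 h incubation; CellTiter-Glo added, 5 min, luminescence. KB-8-5-11 run ±tariquidar to test reversal of P-gp resistance.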
(qHTS replaces the single test concentration by a dilution series.)

Assay [2] in a line: P-glycoprotein substrates identified in KB-8-5-11 adenocarcinoma cell line, qHTS therapeutic library screen (AID 1346987). Note: nearly all actives have a fitted effect of over 65% in size. In short, it runs like this:
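KB-8-5-11, a colchicine-selected P-gp-overexpressing KB-3-1 subline, was grown without colchicine for the assay. Cells were seeded at 500 cells/well, dosed in concentration-response and incubated 72 h at 37 degree C, 5% CO2. Viability was read by CellTiter-Glo luminescence.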

Assay [3] relates to Zika virus NS2B-NS3 protease (linked construct). The experiment in a line: Confirmatory screen NINDS AMC qHTS for Zika virus inhibitors (AID 1347152). Note: nearly all actives have a fitted effect of over 70% in size. The method in brief:
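Purified NS2B-NS3 protease with NS2B hydrophilic domain linked to NS3 protease domain by flexible linker, 1 nM final in 10 mM Tris-HCl pH 8.0, 0.01% Tween 20. Compounds preincubated 15 min, room temperature; Bz-Nle-KRR-AMC 10 microM (Km 18.3 µM); 15-min fluorescence change, 4-parameter Hill fit.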

Records with an inconclusive call do not appear. The source made the active and inactive calls. Calls come from the whole dose curve; as a rule, active = well fitted curve in the direction sought with a large enough effect; inconclusive = small, poorly fitted or top-dose-only effect, or another doubt; inactive = no such curve, though single readings can be large; an effect the other way counts as inactive or inconclusive. *1 amine or outer side, *2 acyl side, *3 side chain or, on linkers, in order; H or OH if unused. Where a SMILES comes first, the peptide text is derived from it. Bridges are numbered along the chain shown (N, C = ends). [ ]: non-standard residue; d: D form. The star is where a group is joined. pTerphenylCO(4''-OnC5H11) = CCCCCOc1ccc(-c2ccc(-c3ccc(C(=O)*)cc3)cc2)cc1; Orn(4R-OH,5R-OH) = O=C([C@H](C[C@@H](O)[C@@H](O)N[*:3])N[*:1])[*:2]; hTyr(3S-OH,4S-OH) = N[C@H](C(=O)O)[C@H](O)[C@@H](O)c1ccc(O)cc1; Pro(3S-OH,4S-Me) = C[C@H]1CN[C@H](C(=O)O)[C@H]1O; Hyp = O=C(O)[C@@H]1C[C@@H](O)CN1
Potency is the fitted concentration of half-maximal effect.

For `O=C(O)CCc1nccc2c1[nH]c1ccccc12`, the Potency entry in assay [1] and in assay [2] was “inactive” each time.

With `O=c1cc(N2CCN(c3cccc(C(F)(F)F)c3)CC2)[nH]c(=O)n1C1CCCCC1`, the Potency result in assay [1] and in assay [2] was “inactive” each time.

Regarding `CC(=O)O[C@H]1CC[C@]2(C)[C@H]3CC[C@]4(C)Oc5oc(C)cc(=O)c5C[C@H]4[C@]3(C)CC[C@H]2C1(C)C`, the Potency entry in assay [1] and in assay [2] was “inactive” throughout.

For the molecule `CCCCCOc1ccc(-c2ccc(-c3ccc(C(=O)N[C@H]4C[C@@H](O)[C@@H](O)NC(=O)[C@@H]5[C@@H](O)[C@@H](C)CN5C(=O)[C@H]([C@@H](C)O)NC(=O)[C@H]([C@H](O)[C@@H](O)c5ccc(O)cc5)NC(=O)[C@@H]5C[C@@H](O)CN5C(=O)[C@H]([C@@H](C)O)NC4=O)cc3)cc2)cc1` ({pTerphenylCO(4''-OnC5H11)}-[Orn(4R-OH,5R-OH)]T[Hyp][hTyr(3S-OH,4S-OH)]T[Pro(3S-OH,4S-Me)]; lactam 1-C), the Potency result in assay [1] and in assay [2] was “inactive” in each case.

For `CC(=O)C=C=C1C(C)(C)CC(O)CC1(C)O[C@@H]1O[C@H](CO[C@H]2OC[C@](O)(CO)[C@H]2O)[C@@H](O)[C@H](O)[C@H]1O` (some centres not stated), the Potency entry in assay [1] and in assay [2] was “inactive” each time.

`CC1(CO)CC(O)[C@]2(C(=O)O)CCC34CC3(C=CC3[C@]5(C)C(CC[C@]34C)C(C)(CO)[C@@H](O)[C@H](O)[C@@H]5O)C2C1` (some centres not stated): the Potency entry in assay [1] and in assay [2] was “inactive” throughout.

With `CC(C)(C)Sc1c(CC(C)(C)C(=O)O)n(Cc2ccc(Cl)cc2)c2ccc(OCc3ccc4ccccc4n3)cc12`, the Potency entry in assay [1] was “inactive”. Moreover, the Potency in assay [3] is 31.2 µM (active).

In the case of `C/C=C\NC(=O)C1NC(=O)C(CC(N)=O)NC(=O)C(NC(=O)C(=O)C(C)CC)Cc2ccc(O)c(c2)-c2cccc3c2NC(=O)C3(O)C1O` (configuration not stated), the Potency entry in assay [2] is “inactive”.

On to `CC(=O)c1c(C)cc2cccc(O)c2c1O[C@@H]1O[C@H](CO)[C@@H](O)[C@H](O)[C@H]1O`, for which the Potency entry in assay [1] and in assay [2] was “inactive” in each case.

In the case of `CN(C)c1ccc(NC(=O)NS(=O)(=O)c2ccc(Cl)cc2)cc1`, the Potency entry in assay [1] and in assay [2] was “inactive” in each case.

As for `C=C1C(=O)O[C@@H]2C[C@]3(C)[C@@H](CCC(C)O)[C@@H]3C[C@H]12` (some centres not stated), the Potency result in assay [1] and in assay [2] was “inactive” each time.

For the molecule `CC(C)n1nc(C#Cc2ccccc2)c2c(N)ncnc21`, the Potency is 14.6 µM (active) in assay [1] and 16.4 µM (active) in assay [2].

With `C=C(COC(=O)C(O)C(O)CN)C12OC1C1(C)C(=CC2=O)C(O)C(O)CC1C` (configuration not stated), the Potency result in assay [1] and in assay [2] was “inactive” each time.

Regarding `C=C1[C@H]2CC[C@H](C(=O)O)[C@@]23CC[C@H](C3)C1(C)C`, the Potency entry in assay [1] and in assay [2] was “inactive” each time.

Consider `O=C(CSc1nc2ccccc2c(=O)n1-c1ccccc1)Nc1ccc2c(c1)CCC2`, for which the Potency result in assay [1] and in assay [2] was “inactive” throughout.

With `CN1c2c(nc(N)[nH]c2=O)NC[C@@H]1CNc1ccc(C(=O)N[C@@H](CCC(=O)O)C(=O)O)cc1`, the Potency entry in assay [1] and in assay [2] was “inactive” in each case.

As for `Cc1c(F)ccc(C(=O)Nc2cc([N+](=O)[O-])ccc2N2CCN(C)CC2)c1Cl`, the Potency result in assay [1] and in assay [2] was “inactive” in each case.

In the case of `NC(=O)c1cccc2[nH]c(-c3ccc(C4CCCN4)cc3F)nc12` (configuration not stated), the Potency result in assay [1] and in assay [2] was “inactive” throughout.

As to `CCN(Cc1cc(Nc2nc(C)cn3c(-c4cn[nH]c4)cnc23)sn1)C(C)(C)CO`, the figures for the Potency in assay [1] and in assay [2] were 0.0103 µM (active) and 0.411 µM (active), respectively.

With `COC1CC(=O)C23C(=O)NC(CC(C)C)C2C(C)C(C)=CC3/C=C(\C)CCCC1O` (configuration not stated), the Potency result in assay [2] is “inactive”.

In the case of `CC(=O)OCC(=O)[C@@]12O[C@@H]1C[C@H]1[C@@H]3CC=C4C[C@@H](O)CC[C@]4(C)[C@H]3CC[C@@]12C`, the Potency entry in assay [1] and in assay [2] was “inactive” throughout.

In the case of `C[C@H](Nc1ncnc2nc[nH]c12)c1cc2cccc(Cl)c2c(=O)n1-c1ccccc1`, in assay [1], the Potency was 20.6 µM (active). In addition, the Potency result in assay [2] was “inactive”.

`CC1(C)CC[C@]2(C(=O)O)[C@H](O)C[C@]3(C)C(=CCC4[C@@]5(C)CC[C@H](O[C@@H]6O[C@H](CO[C@@H]7OC[C@H](O)[C@H](O)[C@H]7O[C@@H]7OC[C@H](O)[C@H](O)[C@H]7O)[C@@H](O)[C@H](O)[C@H]6O)C(C)(C)C5CC[C@]43C)[C@@H]2C1` (some centres not stated): the outcome in assay [1] and in assay [2] was “inactive [at 9.29 µM]” throughout.

With `C=C1C(OC2OC(CO)C(O)C(O)C2O)CC2C(C)(C)C(O)CCC2(C)C1CC/C(C)=C\COC(=O)CC(=O)O` (configuration not stated), the Potency result in assay [1] and in assay [2] was “inactive” throughout.

With `COc1ccc(NC(=O)C2C[C@H](C)CC[C@H]2C(C)C)cc1` (some centres not stated), the Potency entry in assay [1] and in assay [2] was “inactive” in each case.

For the molecule `CCC(C)C1NC(=O)C(Cc2ccccc2)NC(=O)C(CCCCCC(=O)C(O)CO)NC(=O)C2CCCCN2C1=O` (configuration not stated), the Potency result in assay [1] and in assay [2] was “inactive” each time.

For `CCOc1ccc(-n2c(C(C)N(Cc3cccnc3)C(=O)Cc3ccc(F)c(C(F)(F)F)c3)nc3ncccc3c2=O)cc1` (configuration not stated), the Potency entry in assay [1] and in assay [2] was “inactive” in each case.
